High-throughput results from PubChem BioAssay.
Hits are enriched below; roughly 0.58% of the tested compounds scored in any of these assays.
CtBP-E1A inh – CtBP/E1A binding inhibition | 340,000 compounds, 0.49% hits | activity change, % (concentration not given with the values) | AID 651724 | AlphaScreen GST-E1A/His-CtBP binding, 1536-well; stronger effect = lower value
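Protein mix (5X: 125 nM each GST-E1A, His-CtBP) was incubated with pinned compound 2 h at 37 deg C in dark, in 50 mM Tris pH 8.0 buffer with 300 mM NaCl. Glutathione donor and nickel acceptor beads followed; AlphaScreen signal read after 1 h.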
Six1-Eya2 blk – blocks human Six1 binding to Eya2; Q15475+O00167; AlphaScreen GST-Six1/His-Eya2 binding, biochemical; stronger effect = lower value; activity change, % (test concentration not listed); 360,000 compounds, 0.56% hits; AID 651725
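GST-Six1 + His-Eya2 (5X stock: 250/500 nM); Tris pH 8.0, 300 mM NaCl, 0.05% BSA, 0.02% Tween 20; GSH donor/Ni acceptor beads; 1 h 37 °C dark; AlphaScreen readout.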
Eya2 phos inh – Eya2 (human) phosphatase inhibition; O00167; recombinant Eya2, OMFP fluorescence dephosphorylation (OMFP is methylfluorescein phosphate); Potency, µM (titrated, usually from 76.9 µM), most hits filed as inhibitors; 330,000 compounds, 0.006% hits; AID 488837; active = well fitted curve in the direction sought with a large enough effect; inconclusive = small, poorly fitted or top-dose-only effect, or another doubt; inactive = no such curve, though single readings can be large; an effect the other way counts as inactive or inconclusive
Target sequence (O00167 whole entry, looked up): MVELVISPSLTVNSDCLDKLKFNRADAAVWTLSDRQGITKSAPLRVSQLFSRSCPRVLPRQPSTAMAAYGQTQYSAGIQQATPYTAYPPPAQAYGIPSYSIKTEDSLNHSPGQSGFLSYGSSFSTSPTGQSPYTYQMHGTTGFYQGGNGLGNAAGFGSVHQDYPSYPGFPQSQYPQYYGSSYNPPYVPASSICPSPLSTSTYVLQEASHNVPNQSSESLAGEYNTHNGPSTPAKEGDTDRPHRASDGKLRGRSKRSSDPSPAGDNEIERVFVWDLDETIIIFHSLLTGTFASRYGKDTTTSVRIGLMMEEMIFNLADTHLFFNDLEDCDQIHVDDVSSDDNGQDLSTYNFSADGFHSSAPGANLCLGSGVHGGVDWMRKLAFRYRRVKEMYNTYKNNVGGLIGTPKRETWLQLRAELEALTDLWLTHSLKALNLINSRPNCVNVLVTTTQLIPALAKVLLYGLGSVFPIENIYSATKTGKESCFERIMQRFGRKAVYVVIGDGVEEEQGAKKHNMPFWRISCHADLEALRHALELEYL
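Eya2 (0.2 uM) preincubated 10 min at ambient with compound, then OMFP substrate added at 50 uM; 10 min reaction in 50 mM HEPES pH 7.5, 50 mM NaCl, 5 uM MgCl2, 0.05% BSA, 1 mM DTT. Fluorescence read at Ex 485/Em 525 nm.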
GRP78 ERSR act – inducers of ER stress response in human glioma cells. AID 602332. Potency, µM, actives largely listed as activators. U87-MG GRP78 promoter luciferase reporter, 16 h. 420,000 compounds, 0.02% hits; active = well fitted curve in the direction sought with a large enough effect; inconclusive = small, poorly fitted or top-dose-only effect, or another doubt; inactive = no such curve, though single readings can be large; an effect the other way counts as inactive or inconclusive; note: series mostly up to about 76 µM; nearly all actives have a fitted effect of over 35% in size
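Stably transfected U87-MG glioma cells carrying a GRP78-based luciferase sensor; 16 h compound incubation. Luminescence end-point read 10 min after Bright-Glo addition at room temperature.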
Hits are given with their value; - = inactive; ? = inconclusive; . = no result given. Cut-off read from the data, not from the text of the source, unless noted: active = activity change below about -65%; inconclusive = mostly about -30% to -63%; inactive = weaker than that.

SMILES	CtBP-E1A inh	Six1-Eya2 blk	Eya2 phos inh	GRP78 ERSR act
C/C(=N\NC(=O)C1CCCN(S(=O)(=O)c2ccccc2)C1)c1ccccn1 (centres undefined)	-90	-86	-	-
COc1ccc(CN2CCOc3ccc(C(O)c4cccnc4)cc3C2)c(OC)c1OC (centres undefined)	.	.	.	-
CN(C)c1ccc(N=Nc2ccccc2C(=O)OCC(=O)NC2CCCC2)cc1	-66	-71	-	-
COC(=O)C1CCCCN1Cc1ccc2c(c1)CN(C(=O)c1cc(C)nc3cc(F)ccc13)CCO2 (centres undefined)	.	.	.	-
O=C1C=CC(=O)c2c(O)c(N3CCN(CCOCCO)CC3)c(Br)c(O)c21	-	-69	.	-
Cc1ncc(CO)c(/C=N/NC(=O)c2ccccc2Br)c1O	-83	-90	-	-
Cc1c(C(=O)N2CCN(C(C)C)CC2)sc2ncnc(NCc3ccco3)c12	.	.	.	-
O=C(NCCCN1CCOCC1)c1cnn(-c2ncc3c(n2)-c2ccccc2CC3)c1C1CC1	.	.	.	-
COc1ccc(Nc2c([N+](=O)[O-])ccc3c2=NC2(CCCCC2)N=3)cc1	-76	-78	-	-
C(=N\Nc1ccc2nncn2n1)/c1ccco1	?	-	?	-
CCSS(=O)(=O)c1cccc2cccnc12	-90	-91	-	-
O=c1[nH]c2ccc(Cl)cc2c(-c2ccccc2)c1CN1CCOCC1	-81	-73	-	-
Cc1ccc(OCc2nc(-c3ccccn3)n[nH]2)cc1	-98	-92	-	-
CCOc1cc(/C=N/Nc2nncc(-c3ccccc3)n2)ccc1O	-	-	-	-
Cc1cnc(CNC(=O)c2c3n(c(C)cc2=O)-c2ccccc2SC(c2ccsc2)C3)cn1 (centres undefined)	.	.	.	-
CCn1c2ccc(Cl)cc2c2nc3ccccc3nc21	-	-	-	-
COc1ccc(CN2CCOc3ccc(CN4CCC(O)(c5cccnc5)CC4)cc3C2)c(C)c1C	.	.	.	-
CC(=O)c1ccc(-c2cc(F)cc3c2OC(CNC(=O)Cc2cn4ccsc4n2)C3)s1 (centres undefined)	.	.	.	-
COc1cc(=O)n2c(c1C(=O)NCc1ccco1)CCN(Cc1cc3ccccc3[nH]1)CC2	.	.	.	-
COc1cccc(-c2coc3c(C)c4oc(=O)c(CC(=O)O)c(C)c4cc23)c1	-	-	-	-
CC(=NNC(=S)N1CCN(c2ccccn2)CC1)c1ccccn1	?	?	.	-
CSc1nc(C(=O)N2CCc3c(cnc(C)c3CNC(=O)c3ccc4c(c3)OCO4)C2)cs1	.	.	.	-
O=C(NCC1(N2CCOCC2)CCCCC1)c1cnn(-c2nccc(-c3cccs3)n2)c1C1CC1	.	.	.	-
COc1cc(-c2cc(C)c3c(OC)ccc(OC)c3n2)cc2c1OCCN(C(=O)CCn1ccc(C)n1)C2	.	.	.	-
O=c1[nH][nH]c2c(N=Cc3ccccc3O)ccc(F)c12	-91	?	-	-
SMILES	CtBP-E1A inh	Six1-Eya2 blk	Eya2 phos inh	GRP78 ERSR act
Oc1ccc(/C=N/Nc2ncc(Br)cn2)c(O)c1	-92	-88	-	-
Cc1cccc(OCc2n[nH]c(=S)n2-c2ccccc2)c1	?	-	-	-
Cc1cccc(C(=O)NCc2nc(-c3cccc(NC(=O)C4CCCN(C)C4)c3)oc2C)n1 (centres undefined)	.	.	.	-
C=Nc1ccc(/C=C/c2ccnc3ccccc23)cc1	.	.	.	-
Oc1ccc(C=NNc2ccccn2)c(O)c1	-	-91	.	-
Cc1ccc(CN2CCOc3ccc(CN4CCC(Oc5cccnc5)CC4)cc3C2)o1	.	.	.	-
Nc1ncnc(Oc2cccc3cccnc23)c1[N+](=O)[O-]	-	-67	-	-
Oc1cccc(C=NNc2ccccn2)c1	-	-	.	-
CC(C)N(Cc1ccccc1)C(=O)COC(=O)/C=C/c1cnc2ccccc2n1	-87	-	-	-
Cc1cccc(OCc2nc(-c3ccccn3)n[nH]2)c1	-89	-94	.	-
CCOc1cc(/C=N/Nc2ncc(C)c(=O)[nH]2)ccc1O	-81	?	?	-
O=c1oc2cc(O)c(Cl)cc2c2ccccc12	-	-	-	-
COc1ccc(-c2coc3cc4oc(=O)c(CC(=O)O)c(C)c4cc23)cc1	-	-	-	-
COC(=O)c1cc(CNC(=O)c2ccccc2OC)cc(NC(=O)c2ccccc2F)c1	.	.	.	-
CN(C)c1ccc(C=c2c3cc(O)ccc3n3c2cc(-c2ccccc2)[n+]3C)cc1	-	-74	.	-
COc1ccc(N2CCN(C3CCCN(S(=O)(=O)c4ccc(C)cc4C)C3)CC2)cc1 (centres undefined)	-66	?	-	-
COc1ccc(C(=O)N/N=C/c2c(CO)cnc(C)c2O)cc1	.	?	-	-
C[N+](C)(C)CCOP(=O)(O)OP(=O)([O-])OCC1OC(n2ccc(N)nc2=O)[C@H](O)[C@@H]1O (some centres undefined)	.	.	.	-
CCOC(=O)c1ccc(Nc2nc(C(=O)OCC)nc3ccccc23)cc1	-90	-79	-	-
O=C(CSC(=S)N1CCCC1)N/N=C/c1c(O)[nH]c(=S)[nH]c1=O	-93	-91	-	-
CCOc1ccc(N(CC(=O)Nc2cc(OC)cc(OC)c2)S(=O)(=O)c2c(C)[nH]c(=O)[nH]c2=O)cc1	-	-	-	-
CC(=NNC(=S)N1CCN(C2CCCCCC2)CC1)c1ccccn1	-	-92	.	-
FC(F)(F)c1cnc(C(c2ccccc2)c2ncn[nH]2)c(Cl)c1 (centres undefined)	-	-	-	-
Oc1ccc(/C=N/Nc2nn3cnnc3c3ccccc23)cc1	-90	-89	-	-
O=C(NCc1ccncc1)c1cnn(-c2ncc3c(n2)-c2ccccc2CC3)c1C1CC1	.	.	.	-
SMILES	CtBP-E1A inh	Six1-Eya2 blk	Eya2 phos inh	GRP78 ERSR act
COc1cccc(NC(=O)CN(C)C(=O)CCC(=O)c2cc(C)sc2C)c1	-77	-	-	-
O=C(c1cncs1)N(Cc1cc2cc3c(cc2nc1N1CCOCC1)CCC3)CC1CCCO1 (centres undefined)	.	.	.	-
CN(C1=C(N2CCCCC2)C(=O)c2ccccc2C1=O)c1ccccc1	-	-83	?	-
COc1cccc(/C=N/Nc2nn3cnnc3c3ccccc23)c1	-79	-71	-	-
Cc1nn(-c2ccccc2)c(C)c1/C=C/C(=O)OCC(=O)Nc1ccc(C(N)=O)cc1	.	-	-	-
Cc1cc2c(=Cc3ccc(N(C)C)cc3)c3ccccc3n2[n+]1C	-66	-	.	-
CCOc1cc(/C=N/Nc2nn3cnnc3c3ccccc23)ccc1O	-67	-88	-	-
CN1/C(=C\C=Nc2ccc3ccccc3c2)C(C)(C)c2ccccc21	.	.	-	.
CC[C@@H]1OC(=O)C[C@H](O)[C@@H](C)[C@@H](O[C@H]2O[C@@H](C)[C@H](O[C@@H]3C[C@](C)(O)[C@H](O)[C@@H](C)O3)[C@@H](N(C)C)[C@@H]2O)[C@@H](C=O)C[C@@H](C)C(=O)/C=C/C(C)=C[C@@H]1CO[C@H]1O[C@@H](C)[C@H](O)[C@H](OC)[C@@H]1OC	.	.	.	-
C[N+]1(C)CCN(C[C@@](O)(c2ccccc2)C2CCCCC2)CC1	.	.	.	-
O=C(c1n[nH]c2c1CCCC2)N1CCOc2ccc(C(O)C3CCCCC3)cc2C1 (centres undefined)	.	.	.	-
COCc1ccc(CN2CCOc3c(cc(-c4ccc(SC)cc4)cc3OC)C2)o1	.	.	.	-
CCc1nnc(NC(=O)c2cc(Cl)ccn2)s1	-93	-77	-	-
COc1ccc(/C=N/Nc2nncc3ccccc23)cc1	-	-	-	-
COCCN1Cc2cccc(C(=O)Nc3ccc(C)c(C)c3)c2C1=O	-79	-74	-	-
